Laboratory results reported in PubChem BioAssay AID1159580 (chemical genetic matrix, 2015).
Hit rate of the full screen: of about 5,500 compounds, about 2,000 (36%) were called active. About 18% were inconclusive and are not listed. No stated cut-off is given here; in the data, active means normalized growth mostly below about 0.91 (no sharp cut-off); inconclusive means no clear call, values can overlap the other calls; inactive means mostly above about 0.92. The list shows a part of the results.

Assay: chemical genetic growth profiling, strain panel (AID 1159580);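 further: tested at 20 µM; growth read once vehicle control cultures reached saturation at 30 °C; 1 = growth at the plate median or of vehicle wells; lower values mean less growth of the strain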
Details: growth OD

Measured: normalized growth

CC1=CCc2c(cc3oc(C)cc(=O)c3c2O)OC1
inactive: S. cerevisiae deletion strains, locus YJR075W, strain HOC1, active compounds read low 0.926 | S. cerevisiae deletion strains, locus YKL009W, strain mrt4, active compounds read low 0.912 | S. cerevisiae deletion strains, locus YKL068W, active compounds read low 0.974 | S. cerevisiae deletion strains, locus YKL160W, strain elf1, active compounds read low 0.978 | S. cerevisiae deletion strains, locus YKR026C, strain gcn3, active compounds read low 0.951 | S. cerevisiae deletion strains, locus YKR091W, strain srl3, active compounds read low 0.977 | S. cerevisiae deletion strains, locus YLL001W, strain dnm1, active compounds read low 0.968 | S. cerevisiae deletion strains, locus YLL026W, active compounds read low 0.97 | S. cerevisiae deletion strains, locus YLL041C, strain sdh2, active compounds read low 0.972 | S. cerevisiae deletion strains, locus YLR027C, strain aat2, active compounds read low 0.984 | S. cerevisiae deletion strains, locus YLR039C, strain RIC1, active compounds read low 0.766 | S. cerevisiae deletion strains, locus YLR058C, strain SHM2, active compounds read low 0.923 | S. cerevisiae deletion strains, locus YLR102C, strain apc9, active compounds read low 0.97 | S. cerevisiae deletion strains, locus YLR113W, strain HOG1, active compounds read low 0.931 | S. cerevisiae deletion strains, locus YLR221C, strain rsa3, active compounds read low 0.944 | S. cerevisiae deletion strains, locus YLR258W, strain gsy2, active compounds read low 0.95 | S. cerevisiae deletion strains, locus YLR262C, strain YPT6 (second series), active compounds read low 0.883 | S. cerevisiae deletion strains, locus YLR262C, strain YPT6, active compounds read low 0.772 | S. cerevisiae deletion strains, locus YLR320W, strain mms22, active compounds read low 0.932 | S. cerevisiae deletion strains, locus YLR330W, strain CHS5, active compounds read low 0.944 | S. cerevisiae deletion strains, locus YLR342W, strain FKS1, active compounds read low 1 | S. cerevisiae deletion strains, locus YLR357W, strain rsc2, active compounds read low 1.01 | S. cerevisiae deletion strains, locus YLR370C, strain arc18, active compounds read low 0.998 | S. cerevisiae deletion strains, locus YLR371W, strain rom2, active compounds read low 0.916 | S. cerevisiae deletion strains, locus YLR384C, strain iki3, active compounds read low 0.988 | S. cerevisiae deletion strains, locus YML016C, strain PPZ1, active compounds read low 0.953 | S. cerevisiae deletion strains, locus YML032C, strain rad52, active compounds read low 0.917 | S. cerevisiae deletion strains, locus YML120C, strain ndi1, active compounds read low 0.957 | S. cerevisiae deletion strains, locus YML124C, strain tub3, active compounds read low 0.966 | S. cerevisiae deletion strains, locus YMR058W, strain fet3, active compounds read low 0.936 | S. cerevisiae deletion strains, locus YMR078C, strain ctf18, active compounds read low 0.956 | S. cerevisiae deletion strains, locus YMR125W, strain sto1, active compounds read low 0.975 | S. cerevisiae deletion strains, locus YMR129W, active compounds read low 0.967 | S. cerevisiae deletion strains, locus YMR205C, strain PFK2, active compounds read low 0.971 | S. cerevisiae deletion strains, locus YMR231W, strain pep5, active compounds read low 0.998 | S. cerevisiae deletion strains, locus YMR307W, strain GAS1, active compounds read low 0.733 | S. cerevisiae deletion strains, locus YNL071W, strain lat1, active compounds read low 0.979 | S. cerevisiae deletion strains, locus YNL128W, strain TEP1, active compounds read low 0.881 | S. cerevisiae deletion strains, locus YNL183C, strain NPR1, active compounds read low 0.92 | S. cerevisiae deletion strains, locus YNL209W, strain ssb2, active compounds read low 1.01 | S. cerevisiae deletion strains, locus YNL248C, strain rpa49, active compounds read low 0.971 | S. cerevisiae deletion strains, locus YNL250W, strain rad50, active compounds read low 0.971 | S. cerevisiae deletion strains, locus YNL271C, strain bni1, active compounds read low 0.959 | S. cerevisiae deletion strains, locus YNL298W, strain CLA4, active compounds read low 0.925 | S. cerevisiae deletion strains, locus YNL322C, strain KRE1 (second series), active compounds read low 0.984 | S. cerevisiae deletion strains, locus YNL322C, strain KRE1, active compounds read low 0.94 | S. cerevisiae deletion strains, locus YNR049C, strain mso1, active compounds read low 0.981 | S. cerevisiae deletion strains, locus YNR052C, strain pop2, active compounds read low 0.973 | S. cerevisiae deletion strains, locus YOL006C, strain TOP1, active compounds read low 0.554 | S. cerevisiae deletion strains, locus YOL012C, strain htz1 1.55 | S. cerevisiae deletion strains, locus YOR001W, strain rrp6, active compounds read low 0.969 | S. cerevisiae deletion strains, locus YOR061W, strain CKA2, active compounds read low 0.972 | S. cerevisiae deletion strains, locus YOR069W, strain VPS5, active compounds read low 0.973 | S. cerevisiae deletion strains, locus YOR070C, strain gyp1, active compounds read low 0.965 | S. cerevisiae deletion strains, locus YOR080W, strain dia2, active compounds read low 0.986 | S. cerevisiae deletion strains, locus YOR083W, strain WHI5, active compounds read low 0.951 | S. cerevisiae deletion strains, locus YOR106W, strain vam3, active compounds read low 0.945 | S. cerevisiae deletion strains, locus YOR136W, strain idh2, active compounds read low 0.963 | S. cerevisiae deletion strains, locus YOR144C, strain elg1, active compounds read low 0.979 | S. cerevisiae deletion strains, locus YOR231W, strain MKK1, active compounds read low 0.958 | S. cerevisiae deletion strains, locus YOR265W, strain rbl2, active compounds read low 0.983 | S. cerevisiae deletion strains, locus YOR290C, strain snf2, active compounds read low 0.979 | S. cerevisiae deletion strains, locus YOR316C, strain cot1, active compounds read low 0.974 | S. cerevisiae deletion strains, locus YPL051W, strain arl3, active compounds read low 0.976 | S. cerevisiae deletion strains, locus YPL078C, strain atp4, active compounds read low 0.926 | S. cerevisiae deletion strains, locus YPL106C, strain sse1, active compounds read low 0.952 | S. cerevisiae deletion strains, locus YPL240C, strain hsp82, active compounds read low 0.97 | S. cerevisiae deletion strains, locus YPL241C, strain CIN2, active compounds read low 0.973 | S. cerevisiae deletion strains, locus YPL256C, strain CLN2, active compounds read low 0.99 | S. cerevisiae deletion strains, locus YPR119W, strain clb2, active compounds read low 0.956 | S. cerevisiae deletion strains, locus YPR141C, strain kar3, active compounds read low 0.972 | S. cerevisiae deletion strains, locus YPR163C, strain tif3, active compounds read low 0.921 | S. cerevisiae deletion strains, locus YPR167C, strain met16, active compounds read low 0.963
active: S. cerevisiae deletion strains, locus YKL085W, strain MDH1 (second series), active compounds read low 0.903 | S. cerevisiae deletion strains, locus YKL085W, strain MDH1, active compounds read low 0.903 | S. cerevisiae deletion strains, locus YKL190W, strain CNB1, active compounds read low 0.902 | S. cerevisiae deletion strains, locus YKR001C, strain vps1, active compounds read low 0.759 | S. cerevisiae deletion strains, locus YLR268W, strain sec22, active compounds read low 0.869 | S. cerevisiae deletion strains, locus YLR342W, strain FKS1 (second series), active compounds read low 0.792 | S. cerevisiae deletion strains, locus YLR418C, strain cdc73, active compounds read low 0.639 | S. cerevisiae deletion strains, locus YMR223W, strain ubp8, active compounds read low 0.902 | S. cerevisiae deletion strains, locus YMR263W, strain SAP30, active compounds read low 0.865 | S. cerevisiae deletion strains, locus YNL067W, strain RPL9B, active compounds read low 0.844 | S. cerevisiae deletion strains, locus YNL153C, strain GIM3, active compounds read low 0.858 | S. cerevisiae deletion strains, locus YNL233W, strain BNI4, active compounds read low 0.807 | S. cerevisiae deletion strains, locus YNL307C, strain MCK1, active compounds read low 0.651 | S. cerevisiae deletion strains, locus YOL147C, strain pex11, active compounds read low 0.922 | S. cerevisiae deletion strains, locus YOR184W, strain ser1, active compounds read low 0.782 | S. cerevisiae deletion strains, locus YOR270C, strain vph1, active compounds read low 0.683 | S. cerevisiae deletion strains, locus YPL055C, strain LGE1, active compounds read low 0.716 | S. cerevisiae deletion strains, strain wtn01, active compounds read low 0.843 | S. cerevisiae strains, strain wild type, active compounds read low 0.878
